Assay results taken from PubChem BioAssay AID1159580 (chemical genetic matrix, 2015).
Screen size: about 5,500 compounds; about 2,000 (36%) were called active. Another 18% or so got no clear call; they are omitted. No stated cut-off is given here; in the data, active means normalized growth mostly below about 0.91 (no sharp cut-off); inconclusive means no clear call, values can overlap the other calls; inactive means mostly above about 0.92. This is one part of the list.

Assay: chemical genetic growth profiling, strain panel (AID 1159580);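 further: tested at 20 µM; growth read once vehicle control cultures reached saturation at 30 °C; 1 = growth at the plate median or of vehicle wells; lower values mean less growth of the strain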
Conditions: S. cerevisiae deletion strains, growth OD

Measured: normalized growth

N#CC(C#N)=NNc1ccc(C(F)(F)F)cc1
active: locus YAR019C, strain CDC15, hits give low values 0.135 | locus YBL105C, strain PKC1, hits give low values 0.148 | locus YBR135W, strain CKS1, hits give low values 0.135 | locus YBR136W, strain MEC1, hits give low values 0.147 | locus YBR160W, strain CDC28, hits give low values 0.168 | locus YDL017W, strain CDC7, hits give low values 0.178 | locus YDL028C, strain MPS1, hits give low values 0.311 | locus YDL101C, strain DUN1, hits give low values 0.124 | locus YDL108W, strain KIN28, hits give low values 0.152 | locus YDL132W, strain cdc53, hits give low values 0.126 | locus YDL214C, strain PRR2, hits give low values 0.131 | locus YDR052C, strain DBF4, hits give low values 0.255 | locus YDR054C, strain cdc34, hits give low values 0.138 | locus YDR226W, strain ADK1, hits give low values 0.178 | locus YDR477W, strain SNF1, hits give low values 0.116 | locus YER123W, strain YCK3, hits give low values 0.116 | locus YER133W, strain GLC7, hits give low values 0.11 | locus YFL009W, strain cdc4, hits give low values 0.132 | locus YFL029C, strain CAK1, hits give low values 0.138 | locus YFR003C, strain YPI1, hits give low values 0.339 | locus YFR019W, strain FAB1, hits give low values 0.12 | locus YFR028C, strain CDC14, hits give low values 0.144 | locus YGR040W, strain KSS1, hits give low values 0.113 | locus YGR052W, strain FMP48, hits give low values 0.129 | locus YGR092W, strain DBF2, hits give low values 0.105 | locus YHR030C, strain SLT2, hits give low values 0.144 | locus YHR079C, strain IRE1, hits give low values 0.155 | locus YHR082C, strain KSP1, hits give low values 0.169 | locus YHR205W, strain SCH9, hits give low values 0.0194 | locus YIL147C, strain SLN1, hits give low values 0.397 | locus YJL095W, strain BCK1, hits give low values 0.116 | locus YJL128C, strain PBS2, hits give low values 0.149 | locus YJL157C, strain FAR1, hits give low values 0.106 | locus YJR016C, strain ILV3, hits give low values 0.13 | locus YJR066W, strain TOR1 (second series), hits give low values 0.116 | locus YJR066W, strain TOR1, hits give low values 0.146 | locus YKL048C, strain ELM1, hits give low values 0.134 | locus YKL067W, strain YNK1, hits give low values 0.113 | locus YKL101W, strain HSL1, hits give low values 0.112 | locus YKL193C, strain SDS22, hits give low values 0.118 | locus YKL203C, strain TOR2, hits give low values 0.132 | locus YLR113W, strain HOG1, hits give low values 0.166 | locus YLR133W, strain CKI1, hits give low values 0.109 | locus YLR403W, strain SFP1, hits give low values 0.0217 | locus YML070W, strain DAK1, hits give low values 0.106 | locus YMR001C, strain CDC5, hits give low values 0.133 | locus YMR205C, strain PFK2 (second series), hits give low values 0.104 | locus YMR277W, strain FCP1, hits give low values 0.119 | locus YNL006W, strain LST8, hits give low values 0.194 | locus YNL020C, strain ARK1, hits give low values 0.128 | locus YNL161W, strain CBK1, hits give low values 0.137 | locus YNL183C, strain NPR1, hits give low values 0.141 | locus YNL207W, strain RIO2, hits give low values 0.155 | locus YNL222W, strain SSU72, hits give low values 0.131 | locus YNL307C, strain MCK1 (second series), hits give low values 0.133 | locus YOL078W, strain AVO1, hits give low values 0.117 | locus YOL136C, strain PFK27, hits give low values 0.111 | locus YOR061W, strain CKA2, hits give low values 0.108 | locus YOR119C, strain RIO1, hits give low values 0.119 | locus YOR231W, strain MKK1, hits give low values 0.126 | locus YOR329C, strain SCD5, hits give low values 0.187 | locus YPL031C, strain PHO85, hits give low values 0.116 | locus YPL153C, strain RAD53, hits give low values 0.107 | locus YPL204W, strain HRR25, hits give low values 0.115 | locus YPL209C, strain IPL1, hits give low values 0.135 | locus YPL256C, strain CLN2, hits give low values 0.179 | locus YPR025C, strain CCL1, hits give low values 0.154 | locus YPR106W, strain ISR1, hits give low values 0.116 | locus YPR111W, strain DBF20, hits give low values 0.122 | strain NNK1, hits give low values 0.124 | strain TSCII, hits give low values 0.137
